# Hit rate of the full screen: of about 5,500 compounds, about 2,000 (36%) were called active. Roughly 18% stayed inconclusive and do not appear here. The list shows a part of the results. Values without a mark were called inactive. No stated cut-off is given here; in the data, active means normalized growth mostly below about 0.91 (no sharp cut-off); inconclusive means no clear call, values can overlap the other calls; inactive means mostly above about 0.92.
# Assay: chemical genetic growth profiling, strain panel (AID 1159580);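 further: tested at 20 µM; growth read once vehicle control cultures reached saturation at 30 °C; 1 = growth at the plate median or of vehicle wells; lower values mean less growth of the strain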
# Conditions: growth OD
structure (smiles),measurement,setting,value
CC(=O)c1cc2c(cc1O)OC(C)(C)C=C2,normalized growth,"S. cerevisiae deletion strains, locus YAL013W, strain DEP1, hits give low values",0.991
same,normalized growth,"S. cerevisiae deletion strains, locus YBR021W, strain FUR4, hits give low values",1.01
same,normalized growth,"S. cerevisiae deletion strains, locus YBR229C, strain ROT2, hits give low values",0.983
same,normalized growth,"S. cerevisiae deletion strains, locus YCL029C, strain bik1, hits give low values",0.993
same,normalized growth,"S. cerevisiae deletion strains, locus YDL035C, strain GPR1, hits give low values",1
same,normalized growth,"S. cerevisiae deletion strains, locus YDL074C, strain BRE1, hits give low values",0.974
same,normalized growth,"S. cerevisiae deletion strains, locus YDL101C, strain DUN1, hits give low values",0.999
same,normalized growth,"S. cerevisiae deletion strains, locus YDL134C, strain PPH21, hits give low values",1.01
same,normalized growth,"S. cerevisiae deletion strains, locus YDL185W, strain tfp1, hits give low values",0.993
same,normalized growth,"S. cerevisiae deletion strains, locus YDL192W, strain arf1, hits give low values",0.976
same,normalized growth,"S. cerevisiae deletion strains, locus YDR101C, strain arx1, hits give low values",0.891 (active)
same,normalized growth,"S. cerevisiae deletion strains, locus YDR162C, strain NBP2, hits give low values",1
same,normalized growth,"S. cerevisiae deletion strains, locus YDR318W, strain mcm21, hits give low values",0.999
same,normalized growth,"S. cerevisiae deletion strains, locus YDR388W, hits give low values",0.992
same,normalized growth,"S. cerevisiae deletion strains, locus YDR502C, strain sam2, hits give low values",1
same,normalized growth,"S. cerevisiae deletion strains, locus YER110C, hits give low values",0.979
same,normalized growth,"S. cerevisiae deletion strains, locus YER155C, strain BEM2, hits give low values",0.975
same,normalized growth,"S. cerevisiae deletion strains, locus YER167W, strain BCK2, hits give low values",0.96
same,normalized growth,"S. cerevisiae deletion strains, locus YGL078C, strain dbp3, hits give low values",1.03
same,normalized growth,"S. cerevisiae deletion strains, locus YGL086W, strain mad1, hits give low values",0.972
same,normalized growth,"S. cerevisiae deletion strains, locus YGL248W, strain PDE1, hits give low values",0.997
same,normalized growth,"S. cerevisiae deletion strains, locus YGR078C, strain PAC10, hits give low values",1.01
same,normalized growth,"S. cerevisiae deletion strains, locus YGR135W, strain pre9, hits give low values",1.02
same,normalized growth,"S. cerevisiae deletion strains, locus YGR252W, strain gcn5, hits give low values",1.07
same,normalized growth,"S. cerevisiae deletion strains, locus YHR079C, strain IRE1 (second series), hits give low values",0.988
same,normalized growth,"S. cerevisiae deletion strains, locus YHR094C, strain hxt1, hits give low values",0.983
same,normalized growth,"S. cerevisiae deletion strains, locus YHR129C, strain ARP1, hits give low values",0.991
same,normalized growth,"S. cerevisiae deletion strains, locus YHR200W, strain rpn10, hits give low values",0.97
same,normalized growth,"S. cerevisiae deletion strains, locus YIL066C, strain RNR3, hits give low values",0.979
same,normalized growth,"S. cerevisiae deletion strains, locus YIL073C, strain SPO22, hits give low values",1.03
same,normalized growth,"S. cerevisiae deletion strains, locus YIL125W, strain kgd1, hits give low values",0.974
same,normalized growth,"S. cerevisiae deletion strains, locus YIR030C, strain dcg1, hits give low values",0.982
same,normalized growth,"S. cerevisiae deletion strains, locus YJL095W, strain BCK1, hits give low values",1.02
same,normalized growth,"S. cerevisiae deletion strains, locus YJL134W, strain LCB3, hits give low values",0.98
same,normalized growth,"S. cerevisiae deletion strains, locus YJL168C, strain set2, hits give low values",0.991
same,normalized growth,"S. cerevisiae deletion strains, locus YJL187C, strain SWE1 (second series), hits give low values",1.03
same,normalized growth,"S. cerevisiae deletion strains, locus YJR043C, strain POL32, hits give low values",0.935
same,normalized growth,"S. cerevisiae deletion strains, locus YKL009W, strain mrt4, hits give low values",1.01
same,normalized growth,"S. cerevisiae deletion strains, locus YKL068W, hits give low values",0.973
same,normalized growth,"S. cerevisiae deletion strains, locus YKL085W, strain MDH1 (second series), hits give low values",0.976
same,normalized growth,"S. cerevisiae deletion strains, locus YKL085W, strain MDH1, hits give low values",0.976
same,normalized growth,"S. cerevisiae deletion strains, locus YKL190W, strain CNB1, hits give low values",0.991
same,normalized growth,"S. cerevisiae deletion strains, locus YKR001C, strain vps1, hits give low values",0.968
same,normalized growth,"S. cerevisiae deletion strains, locus YLR039C, strain RIC1, hits give low values",0.952
same,normalized growth,"S. cerevisiae deletion strains, locus YLR058C, strain SHM2, hits give low values",0.999
same,normalized growth,"S. cerevisiae deletion strains, locus YLR102C, strain apc9, hits give low values",0.981
same,normalized growth,"S. cerevisiae deletion strains, locus YLR268W, strain sec22, hits give low values",0.99
same,normalized growth,"S. cerevisiae deletion strains, locus YLR330W, strain CHS5, hits give low values",0.983
same,normalized growth,"S. cerevisiae deletion strains, locus YLR371W, strain rom2, hits give low values",0.808 (active)
same,normalized growth,"S. cerevisiae deletion strains, locus YLR418C, strain cdc73, hits give low values",0.964
same,normalized growth,"S. cerevisiae deletion strains, locus YML016C, strain PPZ1, hits give low values",0.938
same,normalized growth,"S. cerevisiae deletion strains, locus YML032C, strain rad52, hits give low values",0.993
same,normalized growth,"S. cerevisiae deletion strains, locus YML124C, strain tub3, hits give low values",0.965
same,normalized growth,"S. cerevisiae deletion strains, locus YMR078C, strain ctf18, hits give low values",0.956
same,normalized growth,"S. cerevisiae deletion strains, locus YMR223W, strain ubp8, hits give low values",1.01
same,normalized growth,"S. cerevisiae deletion strains, locus YMR307W, strain GAS1, hits give low values",1.15
same,normalized growth,"S. cerevisiae deletion strains, locus YNL067W, strain RPL9B, hits give low values",1.01
same,normalized growth,"S. cerevisiae deletion strains, locus YNL233W, strain BNI4, hits give low values",0.991
same,normalized growth,"S. cerevisiae deletion strains, locus YNL250W, strain rad50, hits give low values",0.997
same,normalized growth,"S. cerevisiae deletion strains, locus YNL271C, strain bni1, hits give low values",0.977
same,normalized growth,"S. cerevisiae deletion strains, locus YNL298W, strain CLA4, hits give low values",1.01
same,normalized growth,"S. cerevisiae deletion strains, locus YNL307C, strain MCK1, hits give low values",0.975
same,normalized growth,"S. cerevisiae deletion strains, locus YNR052C, strain pop2, hits give low values",1.06
same,normalized growth,"S. cerevisiae deletion strains, locus YOL012C, strain htz1",0.862
same,normalized growth,"S. cerevisiae deletion strains, locus YOL147C, strain pex11, hits give low values",0.96
same,normalized growth,"S. cerevisiae deletion strains, locus YOR061W, strain CKA2, hits give low values",0.982
same,normalized growth,"S. cerevisiae deletion strains, locus YOR069W, strain VPS5, hits give low values",0.989
same,normalized growth,"S. cerevisiae deletion strains, locus YOR136W, strain idh2, hits give low values",1.01
same,normalized growth,"S. cerevisiae deletion strains, locus YOR144C, strain elg1, hits give low values",0.984
same,normalized growth,"S. cerevisiae deletion strains, locus YOR184W, strain ser1, hits give low values",0.901
same,normalized growth,"S. cerevisiae deletion strains, locus YOR316C, strain cot1, hits give low values",0.985
same,normalized growth,"S. cerevisiae deletion strains, locus YPR119W, strain clb2, hits give low values",0.982
same,normalized growth,"S. cerevisiae deletion strains, locus YPR141C, strain kar3, hits give low values",0.962
same,normalized growth,"S. cerevisiae deletion strains, locus YPR163C, strain tif3, hits give low values",0.993
same,normalized growth,"S. cerevisiae deletion strains, locus YPR167C, strain met16, hits give low values",0.993
same,normalized growth,"S. cerevisiae deletion strains, strain wtn01, hits give low values",0.947
same,normalized growth,"S. cerevisiae strains, strain wild type, hits give low values",0.983
